From PubChem BioAssay AID1259240 (Keith Lab, Institute of Cancer Science, University of …, 2017)
Activity calls are given as the source filed them. Rule as the data show it: active = fold change mostly below about -2 (no sharp cut-off); inactive = mostly above about -1.8.

Assay: TERT promoter activity modulators, primary screen, cell-based, luciferase reporter, human (AID 1259240)
Settings: A2780 TERT promoter luciferase reporter, 16 h; at 20 µM, fold versus average of vehicle-only wells

Fold change, active:
NC(=O)c1ccccc1NC(=O)c1cc(-c2ccc(Br)s2)nc2ccccc12 -2.57
O=c1c2ccccc2[nH]c(=S)n1CCCN1CCc2ccccc2C1 -2.32

Fold change, inactive:
Cc1ccc(CN2C(=O)/C(=C/c3c(NCCO)nc4ccc(C)cn4c3=O)SC2=S)cc1 -1.97
CCOC(=O)N1CCN(c2c(NC3CCCCCC3)c(=O)c2=O)CC1 -1.07
CCC(C)(C)C(=O)Nc1nc2c(s1)C(=O)CC(C)(C)C2 1.17
COc1cccc(/C=c2\sc3nc(=O)c(Cc4ccc(Cl)cc4)nn3c2=O)c1OC -1.08
COc1cc(Cl)cc(OC)c1NC(=O)Nc1ccc2snnc2c1 -1.47
Cc1ccc(N2CCN(c3cc(C)nc4ncnn34)CC2)c(C)c1 -1.38
Cc1ccn2c(NC(=O)C(C)C)c(-c3ccc(F)cc3)nc2c1 -1.4
COc1ccc(NC(=O)c2cnccn2)cc1F -1.32
CCOC(=O)C1=C(CS(=O)(=O)c2ccc(F)c(C)c2)NC(=O)NC1c1cc(OC)ccc1OC (stereo not given) 1.23
COc1ccccc1/C=C/C=c1\sc2nc(-c3ccco3)nn2c1=O 1.41
O=C(c1cncc(Br)c1)N1CCN(c2ccc(N3CCOCC3)nn2)CC1 1.24
Cc1c(NC(=O)Nc2cccc(C#N)c2)c(=O)n(-c2ccccc2)n1C -1.39
CCCSc1nnc2c3ccccc3n(CC)c2n1 -1.73
Cc1cc(C)c2c(=O)n(CC(=O)NCCC3=CCCCC3)sc2n1 1.18
CCc1cccc2c1NC(=O)C2(O)CC(=O)c1cccs1 (stereo not given) 1.14
CCOC(=O)Cn1c(=O)oc2cc(S(=O)(=O)Nc3ccc(F)cc3)ccc21 -1.03
CNC(=O)CN1C(=O)COc2ccc(S(=O)(=O)N3CCOCC3)cc21 -1.1
CC1CC(C)CN(C(=O)Cn2c(=O)oc3cc(S(=O)(=O)NC4CCCC4)ccc32)C1 (stereo not given) 1.02
CCCn1c(OC)nc2c1c(=O)n(C)c(=O)n2C -1.58
COc1ccc(NC(=O)CN2N=NC3C(=O)N(c4ccc(Cl)cc4)C(=O)C32)c(OC)c1 (stereo not given) -1.12
Cc1cc(C)c(C#N)c(SCC(=O)Nc2nc(-c3ccccc3)ns2)n1 -1.27
O=C(NCc1ccc(Cl)cc1)c1c[nH]n2c(=O)cc(C3CCNCC3)nc12 -1.87
CCOC(=O)N1CCN(c2c(NCCCOC)c(=O)c2=O)CC1 1.11
